These results are taken from the supplement of paper PMC9694430.

Common to all, as to assay: thermal shift delta Tm vs DMSO control; higher = stronger stabilization (binding)
What all share (details): 12.5 µM; protein concentration 2 µM

One assay relates to LOC_OS04G57630-cb004. In a few lines: (§1)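 Purified, E. coli-expressed rice kinase domain constructs were tested by differential scanning fluorimetry in 96-well plates: 19.5 μl of 2 μM kinase in 100 mM potassium phosphate pH 7.5, 150 mM NaCl, 10% glycerol, 5 × SYPRO Orange, plus compound in DMSO. Fluorescence was read from 25°C to 95°C at 0.05°C/s. Melting temperatures came from Boltzmann fits, and the shift is the triplicate mean relative to protein with DMSO alone.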

A further assay has as its system LOC_OS05G07850-cb002. In a few lines:
as §1

A further assay has as its system LOC_OS05G16824-cb004. In a few lines:
as §1

The subject of another assay is LOC_OS05G28520-cb001. In a few lines:
as §1

The test system of another assay is LOC_OS05G30820-cb001. In a few lines:
as §1

The test system of the next assay is LOC_OS05G43570-cb004. In a few lines:
as §1

The next assay relates to LOC_OS06G16330-cb003. In a few lines:
as §1

For another assay, the system named is T1, LOC_OS06G22820-cb001.
T1 sequence (whole entry): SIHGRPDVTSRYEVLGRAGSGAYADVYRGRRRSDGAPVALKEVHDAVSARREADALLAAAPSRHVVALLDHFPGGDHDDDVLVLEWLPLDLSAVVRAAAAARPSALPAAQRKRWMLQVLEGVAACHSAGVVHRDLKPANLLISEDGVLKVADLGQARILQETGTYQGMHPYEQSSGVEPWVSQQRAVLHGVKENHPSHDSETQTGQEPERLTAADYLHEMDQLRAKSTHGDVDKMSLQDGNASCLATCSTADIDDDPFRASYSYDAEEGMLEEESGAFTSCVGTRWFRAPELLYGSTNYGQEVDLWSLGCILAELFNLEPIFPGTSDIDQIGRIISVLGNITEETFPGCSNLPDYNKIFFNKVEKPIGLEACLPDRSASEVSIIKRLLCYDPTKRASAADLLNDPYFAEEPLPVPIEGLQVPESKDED
In a few lines:
as §1

Another assay concerns LOC_OS07G06570-cb004. In a few lines: as §1
The next assay deals with LOC_OS07G07230-cb001. In a few lines: as §1

Each structure is given as a SMILES string.

Sequence of LOC_OS06G16330-cb003 (as listed by the source): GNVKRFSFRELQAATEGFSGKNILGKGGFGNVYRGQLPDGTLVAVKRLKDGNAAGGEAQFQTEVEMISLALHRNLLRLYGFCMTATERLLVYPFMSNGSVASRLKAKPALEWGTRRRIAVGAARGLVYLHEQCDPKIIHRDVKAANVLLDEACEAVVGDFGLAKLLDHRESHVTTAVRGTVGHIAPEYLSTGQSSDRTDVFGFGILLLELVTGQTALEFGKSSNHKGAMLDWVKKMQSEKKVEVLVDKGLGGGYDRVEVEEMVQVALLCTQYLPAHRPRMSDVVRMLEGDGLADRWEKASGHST

On to `O=c1nc(N2CCOCC2)oc2c(-c3cccc4c3sc3ccccc34)cccc12`, for which the “thermal shift delta Tm” value in the assay with LOC_OS04G57630-cb004 is -0.05 °C; with LOC_OS05G07850-cb002 it was 1.07 °C; in the assay on LOC_OS05G16824-cb004, 1.26 °C; with LOC_OS05G28520-cb001, -0.27 °C; in the assay on LOC_OS05G30820-cb001 it was -0.09 °C; in the assay on LOC_OS05G43570-cb004 it was -0.65 °C. Besides, the “thermal shift delta Tm” value is -1.74 °C in the assay with LOC_OS06G16330-cb003, 0.33 °C in the assay with LOC_OS06G22820-cb001, 0.14 °C with LOC_OS07G06570-cb004 and 0.66 °C with LOC_OS07G07230-cb001.
As to `CC(C)c1ccc2oc3nc(N)c(C(=O)O)cc3c(=O)c2c1` [Amlexanox], the “thermal shift delta Tm” value with LOC_OS04G57630-cb004 was 0.42 °C; in the assay with LOC_OS05G07850-cb002, 2.22 °C; in the assay with LOC_OS05G16824-cb004, 2.16 °C; in the assay with LOC_OS05G28520-cb001, 0.29 °C; with LOC_OS05G30820-cb001, 2.58 °C; with LOC_OS05G43570-cb004, 0.12 °C. The “thermal shift delta Tm” value in the assay on LOC_OS06G16330-cb003 was 2.5 °C; in the assay with LOC_OS06G22820-cb001 it was 0.56 °C; in the assay on LOC_OS07G06570-cb004 it was 0.44 °C; in the assay with LOC_OS07G07230-cb001 it was 0.63 °C.
As to `CN1CCN(c2nc(C3=C(c4c[nH]c5ccccc45)C(=O)NC3=O)c3ccccc3n2)CC1` [Sotrastaurin], the “thermal shift delta Tm” value with LOC_OS04G57630-cb004 was -0.06 °C; in the assay on LOC_OS05G07850-cb002, 5.2 °C; in the assay with LOC_OS05G16824-cb004 it was 1.64 °C; with LOC_OS05G28520-cb001, 0.09 °C; in the assay with LOC_OS05G30820-cb001 it was 0.74 °C; with LOC_OS05G43570-cb004, 1.24 °C. Also, the “thermal shift delta Tm” value was 0.19 °C in the assay on LOC_OS06G16330-cb003, 0.49 °C with LOC_OS06G22820-cb001, 0.81 °C in the assay with LOC_OS07G06570-cb004 and -0.05 °C in the assay with LOC_OS07G07230-cb001.
Consider `CN(C[C@@H]1COCCO1)S(=O)(=O)Nc1ccc2ccc3ncc(-c4cnn(C)c4)cc3c(=O)c2c1`, for which the “thermal shift delta Tm” value with LOC_OS04G57630-cb004 came out at 4.12 °C; in the assay on LOC_OS05G07850-cb002, 10.5 °C; in the assay with LOC_OS05G16824-cb004 it was 7.72 °C; in the assay on LOC_OS05G28520-cb001 it was 0.77 °C; with LOC_OS05G30820-cb001, 1.85 °C; in the assay with LOC_OS05G43570-cb004, 0.41 °C. Besides, the “thermal shift delta Tm” value worked out at 7.23 °C with LOC_OS06G16330-cb003, 0.65 °C in the assay with LOC_OS06G22820-cb001, 1.07 °C in the assay with LOC_OS07G06570-cb004 and 0.63 °C with LOC_OS07G07230-cb001.
`COc1cc2ccc(=O)oc2cc1O` [Scopoletin]: the “thermal shift delta Tm” value in the assay on LOC_OS04G57630-cb004 was -0.06 °C; with LOC_OS05G07850-cb002, 0.76 °C; with LOC_OS05G16824-cb004, 2.23 °C; in the assay with LOC_OS05G28520-cb001, -0.1 °C; in the assay with LOC_OS05G30820-cb001, 0.06 °C; with LOC_OS05G43570-cb004, -0.08 °C. Further, the “thermal shift delta Tm” value in the assay with LOC_OS06G16330-cb003 is -0.43 °C; with LOC_OS06G22820-cb001, 0.22 °C; in the assay on LOC_OS07G06570-cb004, 1.13 °C; in the assay with LOC_OS07G07230-cb001, 0.87 °C.
As for `CC[C@@H]1C(=O)N(C)c2cnc(Nc3ccc(C(=O)N[C@H]4CC[C@H](N5CCN(CC6CC6)CC5)CC4)cc3OC)nc2N1C(C)C` [Volasertib (BI 6727)], the “thermal shift delta Tm” value with LOC_OS04G57630-cb004 is 0.28 °C; in the assay on LOC_OS05G07850-cb002 it was 1.33 °C; with LOC_OS05G16824-cb004, 2.5 °C; in the assay on LOC_OS05G28520-cb001 it was -0.32 °C; in the assay with LOC_OS05G30820-cb001, 0.58 °C; in the assay on LOC_OS05G43570-cb004 it was 0.4 °C. The “thermal shift delta Tm” value is 0.46 °C with LOC_OS06G16330-cb003, 0.34 °C in the assay on LOC_OS06G22820-cb001, 0.62 °C in the assay with LOC_OS07G06570-cb004 and -0.12 °C in the assay on LOC_OS07G07230-cb001.
In the case of `O=c1cc(N2CCOCC2)oc2c1ccc1ccccc12`, the “thermal shift delta Tm” value is 0.45 °C in the assay with LOC_OS04G57630-cb004; 0.96 °C with LOC_OS05G07850-cb002; 1.86 °C in the assay on LOC_OS05G16824-cb004; 0.42 °C in the assay on LOC_OS05G28520-cb001; 0.43 °C in the assay on LOC_OS05G30820-cb001; 0.67 °C in the assay on LOC_OS05G43570-cb004. Besides, the “thermal shift delta Tm” value in the assay on LOC_OS06G16330-cb003 is -3.55 °C; in the assay with LOC_OS06G22820-cb001, 0.23 °C; with LOC_OS07G06570-cb004 it was 0.63 °C; in the assay with LOC_OS07G07230-cb001 it was 0.36 °C.
Consider `CC[C@@H](N)CNc1ccnc(-c2cc(-c3cnn(C)c3)ccc2O)n1`, for which the “thermal shift delta Tm” value in the assay with LOC_OS04G57630-cb004 was 1.21 °C; in the assay on LOC_OS05G07850-cb002, 8.12 °C; with LOC_OS05G16824-cb004, 8.38 °C; in the assay on LOC_OS05G28520-cb001 it was -0.2 °C; with LOC_OS05G30820-cb001 it was 0.07 °C; in the assay on LOC_OS05G43570-cb004, 0.12 °C. Further, the “thermal shift delta Tm” value in the assay on LOC_OS06G16330-cb003 was found to be 4.5 °C; in the assay with LOC_OS06G22820-cb001, 0.55 °C; in the assay with LOC_OS07G06570-cb004, 0.8 °C; in the assay on LOC_OS07G07230-cb001, 0.48 °C.
For the compound `CNC(=O)c1ccc(Nc2ncc(C(F)(F)F)c(NCc3nccnc3N(C)S(C)(=O)=O)n2)cc1`, the “thermal shift delta Tm” value in the assay on LOC_OS04G57630-cb004 came to 2.75 °C; in the assay with LOC_OS05G07850-cb002, 10.8 °C; in the assay on LOC_OS05G16824-cb004, 9.21 °C; with LOC_OS05G28520-cb001 it was 6.38 °C; with LOC_OS05G30820-cb001, 4.15 °C; in the assay with LOC_OS05G43570-cb004, 0.69 °C. Further, the “thermal shift delta Tm” value in the assay with LOC_OS06G16330-cb003 stood at 5.49 °C; in the assay on LOC_OS06G22820-cb001, 0.27 °C; with LOC_OS07G06570-cb004, 0.66 °C; in the assay with LOC_OS07G07230-cb001 it was 0.51 °C.
`c1cncc(CN2CCC(n3ncc4c(N5CCOCC5)nc(-c5ccc6[nH]ccc6c5)nc43)CC2)c1`: the “thermal shift delta Tm” value in the assay on LOC_OS04G57630-cb004 is 0.55 °C; in the assay on LOC_OS05G07850-cb002 it was 0.6 °C; with LOC_OS05G16824-cb004 it was -2.75 °C; in the assay on LOC_OS05G28520-cb001 it was 0.6 °C; with LOC_OS05G30820-cb001 it was 0.62 °C; with LOC_OS05G43570-cb004 it was -0.19 °C. Also, the “thermal shift delta Tm” value was -0.3 °C with LOC_OS06G16330-cb003, 0.42 °C in the assay with LOC_OS06G22820-cb001, 0.64 °C in the assay on LOC_OS07G06570-cb004 and 0.16 °C in the assay on LOC_OS07G07230-cb001.
Take `O=c1c(-c2ccc(O)cc2)coc2cc(O)cc(O)c12` [Genistein]: the “thermal shift delta Tm” value in the assay with LOC_OS04G57630-cb004 is -1.09 °C; in the assay with LOC_OS05G07850-cb002 it was 5.31 °C; with LOC_OS05G16824-cb004 it was -0.94 °C; with LOC_OS05G28520-cb001 it was -0.31 °C; in the assay with LOC_OS05G30820-cb001 it was 0.78 °C; with LOC_OS05G43570-cb004, 0.36 °C. The “thermal shift delta Tm” value in the assay with LOC_OS06G16330-cb003 is 0.87 °C; in the assay with LOC_OS06G22820-cb001, 0.81 °C; in the assay on LOC_OS07G06570-cb004, -0.45 °C; in the assay with LOC_OS07G07230-cb001, 0.02 °C.
